Assay outcomes: PubChem BioAssay, several laboratories
Bead autofluor: compound fluorescence in toxin protease inhibitor counterscreen; compound autofluorescence counterscreen, microsphere flow cytometry; hits give high values; fluorescence intensity (test concentration not listed); 3.1% of 360,000 active; in the data active means fluorescence intensity above about 16000; inconclusive means no clear call, values can overlap the other calls
BoNT F protease: BoNT/F light chain protease inhibitors, primary screen, biochemical, flow cytometry, MLPCN library; Botulinum neurotoxin type F light chain protease (Clostridium botulinum); 0.22% of 360,000 active; AID 588497, 2011; inhibition, % at 10 µM; Multiplex microsphere protease cleavage assay; in the data active means inhibition above about 35%, passing the limit was not always enough; inconclusive means no clear call, values can overlap the other calls
MazF activator: activators of E. coli MazEF toxin-antitoxin RNase, primary screen, biochemical, fluorescence, uHTS | activation, % at 20 µM | Endoribonuclease toxin MazF (Escherichia coli (strain K12)), P0AE70 | FAM/BHQ RNA-DNA oligo cleavage fluorescence, 5 h | 0.32% of 350,000 active | AID 504720, 2011; in the data active means activation above about 50%
Target sequence (P0AE70 whole entry, looked up): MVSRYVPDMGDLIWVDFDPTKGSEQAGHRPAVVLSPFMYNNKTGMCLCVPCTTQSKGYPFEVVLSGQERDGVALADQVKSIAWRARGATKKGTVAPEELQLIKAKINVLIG
Anthrax LF inh2: Bacillus anthracis LF protease inhibitors, primary screen, biochemical, multiplex microsphere, MLPCN library; Lethal factor (Bacillus anthracis), P15917; multiplex microsphere protease cleavage assay; inhibition, % at 10 µM; 0.12% of 360,000 active; in the data active means inhibition above about 30%; inconclusive means no clear call, values can overlap the other calls
BoNT-A LC inh2: BoNT/A light chain protease inhibitors, primary screen, biochemical, flow cytometry, MLPCN library. multiplex microsphere protease substrate cleavage. 0.17% of 360,000 active. inhibition, % at 10 µM. Botulinum neurotoxin type A light chain protease (Clostridium botulinum A str. ATCC 3502); in the data active means inhibition above about 30%; inconclusive means no clear call, values can overlap the other calls
Vc quorum ag: inducers of Vibrio cholerae quorum light production without autoinducers, primary screen, BH1578 luxS cqsA deficient, single point. V. cholerae BH1578 lux reporter, luminescence, 6 h. activation, % at 18.7 µM. 0.16% of 350,000 active. AID 588436, 2011; in the data active means activation mostly above about 9.7%, no sharp cut-off; inconclusive means no clear call, values can overlap the other calls; inactive means mostly below about 3.7%
BoNTA LC inh 1: BoNT/A light chain protease inhibitors, confirmation, biochemical, flow cytometry, cherry pick 1. shares compounds with BoNT F protease. multiplex microsphere protease assay. inhibition, % at 10 µM. 3% of 720 active; in the data active means inhibition above about 32%
BoNT-F LC CP1: BoNT/F light chain protease inhibitors, confirmation, biochemical, flow cytometry, cherry pick 1 | shares compounds with BoNT F protease | multiplex microsphere protease cleavage assay | inhibition, % at 10 µM | 720 tested, under 10 active | AID 602140, 2011
Anthrax LF CP1: Bacillus anthracis LF protease inhibitors, confirmation, biochemical, multiplex microsphere, cherry pick 1; shares compounds with BoNT F protease; inhibition, % at 10 µM; 720 tested, under 10 active; multiplex microsphere protease cleavage assay
Of the large screens only hits and unclear results are named; the others gave an inactive call (follow-up assays come after a bar, where shown). Sampled rows, rich in hits. Any-hit rate of the full collection: about 3.9%. Unless noted, how the calls were made is not given here.

CC(C)NC(=O)c1ccc(N(Cc2ccccc2)S(C)(=O)=O)cc1	BoNT F protease inconclusive
Cc1cc(-c2c(C(=O)N3CCOCC3)c(C)nn2-c2ccccc2)no1	BoNT F protease inconclusive, Anthrax LF inh2 34.5 | BoNTA LC inh 1 inactive | BoNT-F LC CP1 inactive | Anthrax LF CP1 inactive
CCOCCCNC(=O)C(c1ccc(C)cc1)N(Cc1ccc2c(c1)OCO2)C(=O)CNC(C)=O (centres undefined)	BoNT F protease 35.1 | BoNTA LC inh 1 inactive | BoNT-F LC CP1 inactive | Anthrax LF CP1 inactive
OC[C@H]1O[C@@H](c2nc3ccc(-c4nc(-c5cccs5)no4)cc3[nH]2)C[C@@H]1O	none (no result: MazF activator)
Cc1cccc(C(C)(C)C)c1OCCOCCN1CCCC1	BoNT F protease 37.6 | BoNTA LC inh 1 inactive | BoNT-F LC CP1 inactive | Anthrax LF CP1 inactive
COc1ccc(C(=O)NCC2CCCO2)cc1 (centres undefined)	BoNT F protease 35.8 | BoNTA LC inh 1 inactive | BoNT-F LC CP1 inactive | Anthrax LF CP1 inactive
COc1ccc(NC(=O)c2ccc(NC(=O)c3cccnc3)cc2)cc1	none
O=C1NC[C@H](CCCCN2C[C@H](Cc3ccccc3)N(CCc3ccc(O)cc3)C(=O)C2=O)N(CCc2ccccc2)C1=O	none (no result: MazF activator, Vc quorum ag)
COc1ccc(-c2ncc3ccccn23)cc1	none | BoNTA LC inh 1 inactive | BoNT-F LC CP1 inactive | Anthrax LF CP1 inactive
O=C(Nc1cccc(O)c1)c1c(O)c2ccccc2[nH]c1=O	BoNT F protease 35.6 | BoNTA LC inh 1 inactive | BoNT-F LC CP1 inactive | Anthrax LF CP1 inactive
CC1CN=C(N(C(=S)Nc2ccccc2)c2cccc(C(F)(F)F)c2)S1 (centres undefined)	none (no result: Bead autofluor, BoNT F protease, Anthrax LF inh2, BoNT-A LC inh2)
Cc1[nH]c2ccc(Br)cc2c(=O)c1CN1CCCCC1	BoNT F protease 51.6, BoNT-A LC inh2 inconclusive | BoNTA LC inh 1 inactive | BoNT-F LC CP1 inactive | Anthrax LF CP1 inactive
Cc1cccc(N2CCN(C(=O)c3ccoc3C)CC2)c1C	none
COc1ccc(C(=O)Nc2cc(OC)c(NC(=O)Nc3ccccc3)cc2OC)cc1	none
O=C(Nc1cccc(C(=O)O)c1)/C(=C\c1ccccc1)NC(=O)c1cccc2ccccc12	none
O=C(Nc1ccc(Cl)cc1C(=O)c1ccccc1)c1ccco1	none
COc1ccc(C(CNC(=O)c2oc3c(Cl)cccc3c2C)N2CCCC2)cc1 (centres undefined)	none
CCCCNc1c(-c2cc3ccccc3o2)nc2nc(C)cc(C)n12	none (no result: MazF activator, Vc quorum ag)
CCN(CCCNC(=O)CN1C(=O)COc2ccccc21)c1ccccc1	Anthrax LF inh2 35, BoNT-A LC inh2 30 | BoNTA LC inh 1 inactive | BoNT-F LC CP1 inactive | Anthrax LF CP1 inactive
COc1ccc2nc(C)cc(NCc3ccc(F)cc3)c2c1	Bead autofluor 84261, BoNT F protease 134 | BoNTA LC inh 1 inactive | BoNT-F LC CP1 74 | Anthrax LF CP1 inactive
CCOC(=O)c1cnc2c(C(=O)OCC)cnn2c1N	BoNT F protease inconclusive, Anthrax LF inh2 31 | BoNTA LC inh 1 inactive | BoNT-F LC CP1 inactive | Anthrax LF CP1 inactive
CCCCOc1ccc(C(=O)CCN2CCOCC2)cc1	none | BoNTA LC inh 1 inactive | BoNT-F LC CP1 inactive | Anthrax LF CP1 inactive
CC1(C)CC2(CCO1)OC(=O)CC2C(=O)Nc1c(Cl)cccc1Cl (centres undefined)	BoNT F protease inconclusive
O=C(OC1CC2CC1[C@H]1CCCCN1C2=O)N1CCCCC1 (some centres undefined)	none (no result: MazF activator, Vc quorum ag)
COc1ccc(S(=O)(=O)N2CCN(Cc3ccc(OC)c(OC)c3)CC2)cc1	BoNT F protease inconclusive, Anthrax LF inh2 42 | BoNTA LC inh 1 inactive | BoNT-F LC CP1 inactive | Anthrax LF CP1 inactive
Cc1ccc(-c2ccc(SCC(=O)Nc3cc(C)on3)nn2)cc1	none
CCCCn1c(N)c(N(CC)C(=O)CSc2nnnn2-c2cc(C)ccc2C)c(=O)[nH]c1=O	none
CSc1nc(Oc2ccc(F)cc2F)cc(C(F)(F)F)n1	BoNT F protease 41.4 | BoNTA LC inh 1 inactive | BoNT-F LC CP1 inactive | Anthrax LF CP1 inactive
O=C(CSc1nc2ccccc2c(=O)[nH]1)c1ccccc1	none
COc1cc(-c2ncc3ccccn23)cc(OC)c1OC	none | BoNTA LC inh 1 inactive | BoNT-F LC CP1 inactive | Anthrax LF CP1 inactive
COC(=O)c1noc(-c2ccc(OC)cc2)n1	none
O=C(c1nn2c(C(F)(F)F)cc(-c3cccs3)nc2c1Br)N1CCCc2ccccc21	BoNT-A LC inh2 46.7 | BoNTA LC inh 1 inactive | BoNT-F LC CP1 inactive | Anthrax LF CP1 inactive
Cc1cc(NCCCn2ccnc2)n2nc(-c3ccc(Cl)cc3)cc2n1	none
CN(CC(=O)NC1CCN(Cc2ccccc2)CC1)S(=O)(=O)c1ccc(Br)s1	none
Cc1ccc(Nc2nc(C)cc(C)n2)c(Br)c1	BoNT F protease 35.1, BoNT-A LC inh2 31.5 | BoNTA LC inh 1 inactive | BoNT-F LC CP1 inactive | Anthrax LF CP1 inactive
O=C(O)CS(=O)(=O)CC(=O)NCc1cccc(C(F)(F)F)c1	BoNT F protease 50 | BoNTA LC inh 1 inactive | BoNT-F LC CP1 inactive | Anthrax LF CP1 inactive
Cc1ccc(OCCCC(=O)Nc2ccc(S(N)(=O)=O)cc2)cc1	BoNT F protease 40.9 | BoNTA LC inh 1 inactive | BoNT-F LC CP1 inactive | Anthrax LF CP1 inactive
O=C1c2ccccc2C(=O)N1CCn1ccnc1	BoNT F protease 40.7 | BoNTA LC inh 1 inactive | BoNT-F LC CP1 inactive | Anthrax LF CP1 inactive
COc1ccc(-c2nc(-c3cccc(C)c3)no2)cc1OC	none
CSc1ncc(Cl)c(C(=O)Nc2ccccc2C)n1	Anthrax LF inh2 30.1 | BoNTA LC inh 1 inactive | BoNT-F LC CP1 inactive | Anthrax LF CP1 inactive
CCCCCn1c(=O)c(C(=O)Nc2ncccc2C)c(O)c2ccccc21	BoNT F protease 38 | BoNTA LC inh 1 inactive | BoNT-F LC CP1 inactive | Anthrax LF CP1 inactive
COc1cc(-c2nc(-c3cccc(C)c3)no2)cc(OC)c1OC	BoNT F protease 43.3, BoNT-A LC inh2 inconclusive | BoNTA LC inh 1 inactive | BoNT-F LC CP1 inactive | Anthrax LF CP1 inactive
CCc1ccc(-c2cc(C(F)(F)F)n3nc(C(=O)Nc4c(C)nn(Cc5ccccc5C)c4C)cc3n2)s1	Bead autofluor 19939, Anthrax LF inh2 30 | BoNTA LC inh 1 inactive | BoNT-F LC CP1 inactive | Anthrax LF CP1 inactive
COc1ccc(-n2nc(C(=O)NCC(=O)Nc3cccc(Cl)c3)c3ccccc3c2=O)cc1OC	BoNT F protease 51 | BoNTA LC inh 1 inactive | BoNT-F LC CP1 inactive | Anthrax LF CP1 inactive
